From ChEMBL document CHEMBL4513216, “Probing the Open Global Health Chemical Diversity Library for Multistage-Active Starting Points for Next-Generation Antimalarials” (ACS Infect Dis, 2020)
About 8,600 (12%) of roughly 69,000 compounds showed an effect of 50% or more. Only a selection was taken, and strong results are over-represented in it overall.

tested on: Plasmodium berghei; experiment: Screen against P. berghei liver stage (PbLuc), transformed with Luciferase, at 10uM; type: functional, HepG2; details: tested at 10 uM

| SMILES | INHIBITION [%] |
| --- | --- |
| Cc1ccc(CN(Cc2ccncc2)C2CCN(C)CC2)s1 | -6.73 |
| CC(C(=O)Nc1ncccn1)N1CCC(n2ccnc2)CC1 (stereo not drawn) | 54.4 |
| Cc1ccoc1C(=O)N1C[C@@H]2COC[C@]2(COCc2cccnc2)C1 | -34.7 |
| O=C(CNc1ccc(OC2CCOC2)cc1)NCc1ccco1 (stereo not drawn) | -12.1 |
| O=C(c1scc2c1OCCO2)N1CCOC(Cc2cccc(F)c2)C1 (stereo not drawn) | -22 |
| CNC(=O)CC1CC2(CCN(S(C)(=O)=O)CC2)c2ccccc21 (stereo not drawn) | 6.66 |
| CNc1nc2c(s1)C(=O)CN(C(=O)[C@@H](N)Cc1cccc(OC)c1)C2 | 45.6 |
| CN1CCOC(CNC(=O)CCCc2ccccc2)C1 (stereo not drawn) | -4.15 |
| O=C(CC1[C@H]2CN(C(=O)c3cccnc3)C[C@@H]12)Nc1cccnc1 (stereo partly drawn) | 34.6 |
| CN(Cc1nccs1)c1nc(-c2ccccn2)nc2c1CCNCC2 | 13.7 |
| O=C(c1ccc(Cl)cc1)N1CCC2(C1)C(=O)Nc1ccccc12 (stereo not drawn) | -18.8 |
| CN(C)CCn1ccnc1C1CCCN(c2cc(N)ncn2)C1 (stereo not drawn) | 28 |
| O=C(CCn1nc(-c2cccs2)oc1=O)Nc1cccc(F)c1 | 31.9 |
| COCCn1cc(NC(=O)NC(C)Cc2c(F)cccc2F)cn1 (stereo not drawn) | 15.3 |
| COC(=O)CCNC(=O)c1cccc(C(=O)N(C)c2ccccc2)c1 | 43.4 |
| CCC(CC)C(=O)NCC1(NC(C)c2ccccc2)CCOCC1 (stereo not drawn) | 59.3 |
| O=C(NC1CC1)c1cccc(Oc2ccc3nncn3n2)c1 | -34.4 |
| O=C(Nc1cc(F)ccc1OCC1CCCO1)c1ccccn1 (stereo not drawn) | -25.9 |
| Cc1cccc(C(=O)N(C)C2CCN(c3ccccn3)CC2)c1C | 37.3 |
| CC(C)Cc1cc(C(=O)NCCc2ccc(S(C)(=O)=O)cc2)[nH]n1 | 8.69 |
| Cn1c(N2CCOCC2)nc2cc(C(=O)NCC(F)(F)F)ccc21 | 20.9 |
| O=C(NCCNc1ncccn1)C1CC(=O)N(C2CCCC2)C1 (stereo not drawn) | 21.6 |
| O=C(NCCCNc1ccc(C(F)(F)F)cn1)c1ccccc1 | 10.65 |

| SMILES | INHIBITION [%] |
| --- | --- |
| CC(Nc1nc2c(cnn2C)c(=O)[nH]1)c1ccc(F)cc1 (stereo not drawn) | 23.1 |
| CCN1CCC2(C=C(C(=O)N(C)C)c3ccccc32)CC1 | 41.2 |
| CCc1nnc(CNC(=O)CCC2CCCCN2C)s1 (stereo not drawn) | 6.72 |
| NC(=O)NCC(=O)N1C[C@@H]2CC[C@H]1CN(C1Cc3ccccc3C1)C2 | 21 |
| COc1c(C2CCCN2CC(=O)Nc2ccncc2)c(C)nn1C (stereo not drawn) | 21.6 |
| CCn1c(C2CCNCC2)nn(Cc2ccc(C(=O)NC)o2)c1=O | 52.1 |
| CC(C)CNC(=O)c1cc(Br)c2c(c1)OCCO2 | 51.8 |
| O=C(c1cc(=O)[nH]c(=O)[nH]1)N1CCCCC1c1ccc(F)cc1 (stereo not drawn) | 30.1 |
| Cn1cc(C(=O)Nc2cc(F)ccc2OCC2CCCO2)ccc1=O (stereo not drawn) | 13.6 |
| CCCc1c(C2CCOC(C)(C)C2)nc(N)c(C#N)c1-c1cnn(C)c1 (stereo not drawn) | 4.15 |
| COC[C@@H]1CCC[C@]12CN(Cc1cccc(C)n1)CCO2 | -11.8 |
| COCC(C)NS(=O)(=O)c1ccc(Br)cn1 (stereo not drawn) | 56 |
| O=C(CN1CCCC(c2ccn[nH]2)C1)Nc1nc2c(s1)CCCC2 (stereo not drawn) | 86.9 |
| CCC(C)C(=O)NCc1cccc(N2CCCCC2=O)c1 (stereo not drawn) | 11.6 |
| Cc1noc(C)c1CN1C[C@@H]2COC[C@H](C(=O)N3CCCO3)[C@@H]2C1 | 62.5 |
| NCC1Cc2cc(-c3nccc(N4CCC(O)CC4)n3)cc(Cl)c2O1 (stereo not drawn) | 43.9 |
| CN(C)c1ccc(CNC2(c3ccc(F)cc3)CCOCC2)cc1F | 55.6 |
| CC(C)OCCCN(Cc1ccncc1)Cc1cc(F)cc(F)c1 | -26.2 |
| CN(C)CCN(Cc1ccsc1)C(=O)C1=NNC(=O)CC1 | 49 |
| COCc1cc(N(C)Cc2cc(C(C)(C)C)n[nH]2)ncn1 | -30.5 |
| N[C@@H]1c2ccccc2C2(CCN(C(=O)c3ccccc3O)CC2)[C@H]1O | -5.395 |
| O=C1CC(c2ccncc2)C2(CCN(Cc3ccc(F)cc3)CC2)N1 (stereo not drawn) | 1.71 |
| Cc1ccc(S(=O)(=O)NC[C@H]2OC[C@@H](NCc3ccccc3)[C@@H]2O)cc1 | 20.7 |

| SMILES | INHIBITION [%] |
| --- | --- |
| Cc1ccccc1CC(=O)N1CCOCC1c1c(C)n[nH]c1C (stereo not drawn) | 41.65 |
| CN(C)CCNc1c(-c2ccccc2)c(=O)c1=O | -20.1 |
| CN(Cc1ccccn1)C1CCC[C@@H]2CN(CC3CC3)C[C@H]12 (stereo partly drawn) | 22.2 |
| Cc1cncc(CN2C[C@@H](O)[C@H](Oc3ccccc3)C2)c1 | 51.5 |
| Cc1cnn(C2CCCN(C(=O)CCNS(C)(=O)=O)C2)c1 (stereo not drawn) | 19.2 |
| CCn1cc(CNc2ccc3nccnc3c2)cn1 | 18.8 |
| CC(C)OCCN1CCC(Nc2nccnc2C#N)CC1 | 33.1 |
| CN1CCC2(C=C(C(=O)N(C)C)c3ccccc32)CC1 | 63.8 |
| CCOCC(=O)N1CCC(Cc2nnc(SC)n2C)CC1 | 48 |
| CC(C)Nc1nc(-c2ccccc2)nc2c1CCN(C(=O)C1CC1)CC2 | 73.8 |
| Cc1nc(CNC(=O)Nc2c(C)n[nH]c2C)cs1 | 19.9 |
| CCc1nccn1CCC(=O)N1CCCC1c1cncc(NC)n1 (stereo not drawn) | 2.365 |
| Fc1ccc(CN2CCOC[C@H](Oc3cccnc3)C2)cc1 | 38.1 |
| CC(C)n1cnc2c1C(C(=O)N1CCCC1)N(CC1CC1)CC2 (stereo not drawn) | 13.7 |
| CC(C)Cc1nc(CN(C)CCOc2ccc(F)cc2)no1 | 59.4 |
| CC(C)n1c(C(=O)N2CCCC2)nc2c1CCN(c1ncccn1)C2 | 33.4 |
| CCCN1CCN(C(=O)c2cc[nH]n2)[C@H]2CS(=O)(=O)C[C@H]21 | 53.9 |
| COCc1nc(N(C)C)ncc1C(=O)OC | 66.5 |
| Cc1cccc(CN2C[C@@H]3CCCO[C@@H]3[C@H](Nc3ccccn3)C2)n1 | 25.3 |
| c1ccc(CO[C@H]2CO[C@@]3(CCCN(Cc4cccnc4)C3)C2)nc1 | -17.1 |
| CCc1cnc(NCC2OCCc3ccccc32)nc1 (stereo not drawn) | 44.3 |
| CN(C)c1cccc(C2CCCN2S(=O)(=O)c2cn(C)cn2)n1 (stereo not drawn) | -52.6 |
